Measured values from PubChem BioAssay (Tox21).
Records with an inconclusive call do not appear. The source made the active and inactive calls. Unless noted, calls come from the whole dose curve.

Legend:
[1] = Nuclear factor erythroid 2-related factor 2/antioxidant responsive element (Nrf2/ARE) small molecule agonists: luciferase reporter gene qHTS assay in human keratinocytes (AID 1919969); note: nearly all actives have a fitted effect of over 35% in size; note: potency is the fitted concentration of half-maximal effect
[2] = target: Gonadotropin-releasing hormone receptor (Homo sapiens) (UniProt P30968); experiment: Human gonadotropin-releasing hormone receptor (GnRHR) small molecule agonists, calcium flux assay in GnRHR-HEK293 cells (AID 1920063); note: nearly all actives have a fitted effect of over 35% in size
Chain of Gonadotropin-releasing hormone receptor (Homo sapiens) (P30968 whole entry, looked up): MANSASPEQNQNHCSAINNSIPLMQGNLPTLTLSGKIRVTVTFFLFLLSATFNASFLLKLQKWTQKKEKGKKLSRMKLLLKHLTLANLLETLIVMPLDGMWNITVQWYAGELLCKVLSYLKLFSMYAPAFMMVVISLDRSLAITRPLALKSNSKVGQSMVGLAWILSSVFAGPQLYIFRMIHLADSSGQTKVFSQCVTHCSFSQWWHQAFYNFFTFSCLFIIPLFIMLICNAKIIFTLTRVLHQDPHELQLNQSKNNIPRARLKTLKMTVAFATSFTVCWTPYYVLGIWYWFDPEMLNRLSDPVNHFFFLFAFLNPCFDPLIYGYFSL
How it was run: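 Stable human GnRHR HEK293 line. 18 h plating, then calcium dye for 1 h at 37 C. Agonist-mode compound addition from DMSO stocks; fluorescence monitored 3 min.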

[3] = target: KiSS-1 receptor (Homo sapiens) (UniProt Q969F8); experiment: Human kisspeptin (KISS1R) small molecule agonists, calcium flux assay in KISS1R-HEK293 cells (AID 1920064; active = well fitted activation curve with a large enough effect in the repeat runs)
Chain of KiSS-1 receptor (Homo sapiens) (Q969F8 whole entry, looked up): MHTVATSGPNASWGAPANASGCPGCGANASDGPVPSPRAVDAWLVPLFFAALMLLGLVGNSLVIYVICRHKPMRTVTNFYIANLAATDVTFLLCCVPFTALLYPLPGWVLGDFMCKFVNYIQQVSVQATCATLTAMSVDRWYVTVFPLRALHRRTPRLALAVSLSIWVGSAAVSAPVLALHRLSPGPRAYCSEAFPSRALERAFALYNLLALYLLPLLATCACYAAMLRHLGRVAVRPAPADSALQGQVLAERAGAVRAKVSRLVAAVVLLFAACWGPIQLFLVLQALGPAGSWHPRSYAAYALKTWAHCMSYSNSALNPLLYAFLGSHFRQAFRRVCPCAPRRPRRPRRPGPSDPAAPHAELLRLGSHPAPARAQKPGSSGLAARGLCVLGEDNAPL
How it was run: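 After overnight (18 h) culture at 37 C/5% CO2, human KISS1R-HEK293 cells received calcium dye for 1 h, then test compound; emission at 540 nm (excitation 480 nm) was tracked for 3 min.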

[4] = G protein-coupled receptor (GPCR) small molecule agonists, calcium flux assay: HEK293 wild type cell line counter screen (AID 1920065)
How it was run: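 Following 18 h incubation at 37 C/5% CO2, plates got calcium dye for 1 h; compounds, ATP or DMSO were then pinned in and fluorescence followed kinetically (480/540 nm).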

[5] = p53 small molecule agonists, cell-based qHTS assay with human liver microsomes (AID 1963577);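 note: p53 response element beta-lactamase reporter cells with liver microsomes plus NADPH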
How it was run: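 Reporter activation was measured by LiveBLAzer fluorescence intensity in p53RE-bla cells, which had been exposed to compounds for 16 h at 37 C alongside 0.5 mg/mL human liver microsomes and 0.5 mg/mL NADPH (final concentrations).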

[6] = p53 small molecule agonists, cell-based qHTS assay with rat liver microsomes (AID 1963578)
How it was run: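 Compound in DMSO added to p53RE-bla cells 5 h post-plating; rat microsomes/NADPH 0.5 mg/mL final; 16 h, 37 C; LiveBLAzer 2 h RT.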

[7] = p53 small molecule agonists, cell-based qHTS assay with rat liver microsomes: qHTS cell viability counter screen (AID 1963580); note: nearly all actives have a fitted effect of over 45% in size; note: potency is the fitted concentration of half-maximal effect
How it was run: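 Luminescent ATP readout (CellTiter-Glo, 30 min at room temperature) reports viability of p53RE-bla HCT-116 cells after 16 h at 37 C with test compounds under metabolic activation by rat liver microsomes and NADPH at 0.5 mg/mL final each.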

[8] = p53 small molecule agonists, cell-based qHTS assay (AID 1963582; active = well fitted activation curve with a large enough effect in the signal ratio in the repeat runs, not every such curve was filed as active; the % refers to the signal ratio)
How it was run: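 Measured: fluorescence from cleaved LiveBLAzer substrate. System: p53RE-bla cells, 16 h compound treatment at 37 C, 2 h substrate step at room temperature.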

[9] = cAMP Responsive Elements (CRE) small molecule agonists, cell-based qHTS assay (AID 1963590)
How it was run: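 Test agents in DMSO were incubated 3 h at 37 C/5% CO2 with CRE-bla HEK 293T cells seeded 18 h earlier; LiveBLAzer B/G FRET substrate was added and read after 2 h at room temperature.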

[10] = cAMP Responsive Elements (CRE) small molecule antagonists, cell-based qHTS assay (AID 1963591; active = well fitted inhibition curve with a large enough effect in the signal ratio in the repeat runs, not every such curve was filed as active; the % refers to the signal ratio)
How it was run: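 Reporter line CRE-bla HEK 293T in dialyzed-FBS DMEM; cells preincubated 18 h, treated 3 h with compound plus NKH477 (0.25 uM final); LiveBLAzer FRET, 2 h RT.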

[11] = target: Beta-2 adrenergic receptor (Homo sapiens) (UniProt P07550); experiment: Adrenergic beta2 receptor (ADRB2) small molecule antagonists, cell-based qHTS assay (AID 1963592); note: nearly all actives have a fitted effect of over 50% in size; note: potency is the fitted concentration of half-maximal effect
Chain of Beta-2 adrenergic receptor (Homo sapiens) (P07550 whole entry, looked up): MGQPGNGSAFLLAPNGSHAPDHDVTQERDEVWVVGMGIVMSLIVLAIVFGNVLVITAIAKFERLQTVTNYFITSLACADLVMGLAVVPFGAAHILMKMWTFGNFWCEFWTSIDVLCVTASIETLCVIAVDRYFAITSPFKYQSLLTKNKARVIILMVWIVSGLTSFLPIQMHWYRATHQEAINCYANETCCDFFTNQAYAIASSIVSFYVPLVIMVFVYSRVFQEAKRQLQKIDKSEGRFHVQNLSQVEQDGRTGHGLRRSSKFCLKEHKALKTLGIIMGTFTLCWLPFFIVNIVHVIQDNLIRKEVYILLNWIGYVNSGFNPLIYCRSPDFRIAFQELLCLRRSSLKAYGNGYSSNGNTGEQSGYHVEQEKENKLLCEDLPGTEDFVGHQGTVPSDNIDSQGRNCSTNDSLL
How it was run: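 Assay format: CHO-ADRB2 cells, 18-20hr seeding at 37C/5% CO2, then compound plus 1nM isoproterenol agonist mix for 0.5hr RT. Homogeneous time-resolved fluorescence cAMP detection after 1hr, expressed as 665/615 nm ratio.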

[12] = target: D(2) dopamine receptor (Homo sapiens) (UniProt P14416); experiment: Dopamine D2 receptor (DRD2) small molecule agonists, cell-based qHTS assay (AID 1963594); note: nearly all actives have a fitted effect of over 35% in size
Chain of D(2) dopamine receptor (Homo sapiens) (P14416 whole entry, looked up): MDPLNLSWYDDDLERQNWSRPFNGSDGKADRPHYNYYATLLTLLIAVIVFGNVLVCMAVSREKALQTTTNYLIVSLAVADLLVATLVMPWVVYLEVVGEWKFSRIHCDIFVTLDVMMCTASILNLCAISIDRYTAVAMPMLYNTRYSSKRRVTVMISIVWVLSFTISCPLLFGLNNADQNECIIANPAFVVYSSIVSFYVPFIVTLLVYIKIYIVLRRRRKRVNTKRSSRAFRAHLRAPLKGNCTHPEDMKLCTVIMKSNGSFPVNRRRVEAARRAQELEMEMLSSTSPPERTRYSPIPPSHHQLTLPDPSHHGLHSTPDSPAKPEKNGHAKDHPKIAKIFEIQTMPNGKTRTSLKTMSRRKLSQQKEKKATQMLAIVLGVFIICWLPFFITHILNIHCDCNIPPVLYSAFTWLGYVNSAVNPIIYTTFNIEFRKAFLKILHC
How it was run: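 HEK293 cells stably expressing DRD2 were cultured 24 h at 37 C, then given Ro20-1724 (0.1 mM final) and compounds for 10 min at room temperature. NKH477 (200nM) was then added for 30 min. cAMP was read by HTRF.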

[13] = target: D(2) dopamine receptor (Homo sapiens) (UniProt P14416); experiment: Dopamine D2 receptor (DRD2) small molecule antagonists, cell-based qHTS assay (AID 1963595; active = well fitted inhibition curve with a large enough effect in the signal ratio in the repeat runs, with a control signal flat; the % refers to the signal ratio; note: potency is the fitted concentration of half-maximal effect)
How it was run: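 HTRF cAMP read-out at 665 and 620 nm emission (340 nm excitation). Antagonist mode: compounds were tested against 12 nM quinpirole in DRD2-HEK293 cells, with 200 nM NKH477 raising cAMP and 0.1 mM Ro20-1724 blocking its breakdown.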

[14] = p53 small molecule agonists, cell-based qHTS assay with human liver microsomes: qHTS cell viability counter screen (AID 1963579); note: nearly all actives have a fitted effect of over 45% in size; note: potency is the fitted concentration of half-maximal effect
How it was run: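 HLM-supplemented (0.5 mg/mL final) and NADPH-supplemented (0.5 mg/mL final) p53RE-bla cultures, 4,000 cells per well, were dosed with compounds in DMSO for 16 h at 37 C; luminescent ATP detection (CellTiter-Glo, 30 min, room temperature) quantified surviving cells.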

[15] = p53 small molecule agonists, cell-based qHTS assay: qHTS cell viability counter screen (AID 1963581); note: nearly all actives have a fitted effect of over 45% in size; note: potency is the fitted concentration of half-maximal effect
How it was run: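 qHTS counter screen: 16 h compound exposure at 37 C of p53RE-bla HCT-116 cells (4,000 per well, seeded 5 h prior), cell viability by ATP luminescence.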

[16] = target: 5-hydroxytryptamine receptor 2A (Homo sapiens) (UniProt P28223); experiment: 5-hydroxytryptamine receptor 2A (HTR2A) small molecule antagonists, cell-based qHTS assay (AID 1963586); note: nearly all actives have a fitted effect of over 45% in size; note: potency is the fitted concentration of half-maximal effect
Chain of 5-hydroxytryptamine receptor 2A (Homo sapiens) (P28223 whole entry, looked up): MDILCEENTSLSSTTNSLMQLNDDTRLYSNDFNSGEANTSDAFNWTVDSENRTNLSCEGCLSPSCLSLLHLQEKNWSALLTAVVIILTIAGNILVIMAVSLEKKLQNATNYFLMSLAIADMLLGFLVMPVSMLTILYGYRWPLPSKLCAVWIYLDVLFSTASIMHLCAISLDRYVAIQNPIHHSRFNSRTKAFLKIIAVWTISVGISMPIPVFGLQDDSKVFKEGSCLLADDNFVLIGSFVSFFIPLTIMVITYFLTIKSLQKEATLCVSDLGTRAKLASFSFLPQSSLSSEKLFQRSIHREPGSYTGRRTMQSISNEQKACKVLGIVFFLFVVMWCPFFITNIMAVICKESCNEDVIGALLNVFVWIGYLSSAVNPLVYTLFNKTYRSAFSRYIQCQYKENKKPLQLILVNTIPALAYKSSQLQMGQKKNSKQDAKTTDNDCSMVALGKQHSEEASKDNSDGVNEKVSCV
How it was run: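 CHO cells stably expressing human HTR2A were plated for 18 h at 37 C, then loaded with calcium dye for 1 h. Compounds were preincubated 5 min at room temperature before DOI (4 nM solution) was added. Kinetic fluorescence was read for 3 min.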

[17] = target: 5-hydroxytryptamine receptor 2A (Homo sapiens) (UniProt P28223); experiment: 5-hydroxytryptamine receptor 2A (HTR2A) small molecule agonists, cell-based qHTS assay (AID 1963587); note: nearly all actives have a fitted effect of over 30% in size; note: potency is the fitted concentration of half-maximal effect
How it was run: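 HTR2A-CHO cells, plated 18 h at 37 C/5% CO2, dye-loaded 1 h at 37 C; compounds in DMSO added by pin tool (agonist mode). Intracellular calcium flux read as kinetic fluorescence on FDSS over 2 min at 1 s intervals.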

[18] = target: Muscarinic acetylcholine receptor M1 (Homo sapiens) (UniProt P11229); experiment: Cholinergic receptor muscarinic 1 (CHRM1) small molecule antagonists, cell-based qHTS assay (AID 1963588); note: nearly all actives have a fitted effect of over 40% in size; note: potency is the fitted concentration of half-maximal effect
Chain of Muscarinic acetylcholine receptor M1 (Homo sapiens) (P11229 whole entry, looked up): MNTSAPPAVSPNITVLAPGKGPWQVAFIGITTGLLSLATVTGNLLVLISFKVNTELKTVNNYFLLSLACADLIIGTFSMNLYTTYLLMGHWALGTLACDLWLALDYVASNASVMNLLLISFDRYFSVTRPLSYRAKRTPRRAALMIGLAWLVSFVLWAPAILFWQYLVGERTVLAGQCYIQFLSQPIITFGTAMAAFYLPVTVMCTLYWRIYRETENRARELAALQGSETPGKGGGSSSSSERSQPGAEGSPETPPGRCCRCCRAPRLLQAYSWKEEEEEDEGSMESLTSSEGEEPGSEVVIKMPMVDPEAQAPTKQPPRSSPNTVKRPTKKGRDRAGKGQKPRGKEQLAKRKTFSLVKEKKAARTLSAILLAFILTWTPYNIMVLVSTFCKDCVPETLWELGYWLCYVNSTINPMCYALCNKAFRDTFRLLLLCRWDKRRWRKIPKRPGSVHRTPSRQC
How it was run: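 Compounds were tested at 15 concentrations in three independent runs. Dye-loaded CHRM1-CHO cells were exposed 5 min at room temperature before stimulation by acetylcholine added at 50nM. Intracellular calcium was read kinetically on FDSS for 3 min.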

[19] = target: Beta-2 adrenergic receptor (Homo sapiens) (UniProt P07550); experiment: Adrenergic beta2 receptor (ADRB2) small molecule agonists, cell-based qHTS assay (AID 1963593); note: potency is the fitted concentration of half-maximal effect;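 for activation: CHO cells stably overexpressing human ADRB2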
How it was run: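 CHO cells stably over-expressing ADRB2 were plated overnight at 37C, then dosed with compounds plus a stimulation mix containing 100uM IBMX and 25uM Ro-20-1724 for 0.5hr at room temperature. cAMP was measured by HTRF competition, 1hr.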

[20] = target: Muscarinic acetylcholine receptor M1 (Homo sapiens) (UniProt P11229); experiment: Cholinergic receptor muscarinic 1 (CHRM1) small molecule agonists, cell-based qHTS assay (AID 1963589); note: nearly all actives have a fitted effect of over 35% in size
How it was run: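 Kinetic fluorescence (1 s intervals) of calcium-sensitive dye in human M1 CHO cells after compound addition; cells pre-incubated 18 h at 37 C/5% CO2 and dye-loaded 1 h.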
% is set by controls: 0 for no effect and ±100 for the full control effect.

CCS(=O)(=O)CCn1c([N+](=O)[O-])cnc1C
inactive: Potency [1] | Potency [2] | outcome [3] | outcome [4] | Potency [5] | Potency [6] | Potency [7] | Potency [8] | Potency [9] | Potency [10] | Potency [11] | Potency [12] | Potency [13]

Cc1cc(O)c(C(C)(C)C)cc1Sc1cc(C(C)(C)C)c(O)cc1C
inactive: Potency [1] | Potency [2] | outcome [3] | outcome [4] | Potency [5] | Potency [6] | Potency [16]
active: Potency [14] 9.11 µM | Potency [7] 20.4 µM | Potency [15] 5.75 µM | Potency [17] 43.6 µM | Potency [18] 26.5 µM | Potency [11] 27.3 µM | Potency [13] 21.6 µM

C[n+]1cc2c3c(ccc2c2ccc4cc5c(cc4c21)OCO5)OCO3
active: Potency [1] 1.46 µM | Potency [19] 9.2 µM | Potency [13] 13 µM
inactive: activity change [2] 3.58% [at 11.8 µM, active compounds read high] | activation [3] 0.698% [at 15.8 µM] | activation [4] 3.71% [at 11.8 µM] | activation [5] -8.2% [at 13.5 µM] | activation [6] -6.71% [at 13.6 µM] | activity change, negative = cytotoxicity [15] -21.2% [at 13.5 µM] | activation [8] -0.417% [at 13.5 µM] | activity, negative = inhibition [16] 8.48% [at 12.7 µM] | activation [17] 10.7% [at 15.9 µM] | activity, negative = inhibition [18] -0.831% [at 12.6 µM]

C=C(C)C(=O)OCCCCCCCCCCOC(=O)C(=C)C
inactive: Potency [1] | Potency [2] | outcome [3] | outcome [4] | Potency [5] | Potency [6] | Potency [7] | Potency [8] | Potency [17] | Potency [18] | Potency [20] | Potency [9] | Potency [10] | Potency [11] | Potency [12] | Potency [13]

C=C(C)C(=O)OC1CC(C)CC(C)(C)C1 (stereo unspecified)
inactive: Potency [1] | Potency [2] | outcome [3] | Potency [6] | Potency [14] | Potency [7] | Potency [15] | Potency [8] | Potency [16] | Potency [17] | Potency [18] | Potency [20] | Potency [9] | Potency [10] | Potency [11] | Potency [12] | Potency [13]

c1ccc(-c2nn[nH]n2)cc1
inactive: Potency [1] | Potency [2] | outcome [3] | Potency [5] | Potency [6] | Potency [14] | Potency [7] | Potency [15] | Potency [8] | Potency [16] | Potency [17] | Potency [18] | Potency [20] | Potency [9] | Potency [10] | Potency [11] | Potency [13]

Cc1cc(NC(=O)C2=C(O)c3ccccc3S(=O)(=O)N2C)no1
inactive: Potency [1] | Potency [2] | outcome [4] | Potency [5] | Potency [6] | Potency [14] | Potency [7] | Potency [15] | Potency [8] | Potency [17] | Potency [18] | Potency [20] | Potency [9] | Potency [10] | Potency [11] | Potency [19] | Potency [12] | Potency [13]

CCNC(=O)N1CCN(CCCC(c2ccc(F)cc2)c2ccc(F)cc2)CC1
inactive: Potency [1] | outcome [3] | Potency [5] | Potency [6] | Potency [14] | Potency [7] | Potency [15] | Potency [17] | Potency [20] | Potency [9] | Potency [12]
active: Potency [16] 0.23 µM

C[N+]12CCC(CC1)C(OC(=O)C(O)(c1ccccc1)c1ccccc1)C2 (stereo unspecified)
active: Potency [18] 0.0013 µM
inactive: Potency [1] | outcome [3] | outcome [4] | Potency [5] | Potency [6] | Potency [14] | Potency [7] | Potency [8] | Potency [16] | Potency [17] | Potency [20] | Potency [9] | Potency [10] | Potency [11] | Potency [19] | Potency [12] | Potency [13]

NS(=O)(=O)c1cc(-c2nn[nH]n2)c(NCc2cccs2)cc1Cl
inactive: Potency [1] | Potency [2] | outcome [4] | Potency [5] | Potency [6] | Potency [14] | Potency [7] | Potency [8] | Potency [17] | Potency [18] | Potency [20] | Potency [9] | Potency [11] | Potency [19] | Potency [12]

CCCCC(=O)O[C@]1(C(=O)CO)CC[C@H]2[C@@H]3CCC4=CC(=O)CC[C@]4(C)[C@H]3[C@@H](O)C[C@@]21C
inactive: Potency [1] | Potency [2] | outcome [3] | Potency [6] | Potency [14] | Potency [7] | Potency [15] | Potency [8] | Potency [16] | Potency [17] | Potency [18] | Potency [20] | Potency [11] | Potency [19] | Potency [12]

O=C(O)c1cc(-c2ccc(F)cc2F)ccc1O
inactive: Potency [1] | outcome [3] | outcome [4] | Potency [5] | Potency [6] | Potency [14] | Potency [7] | Potency [15] | Potency [11] | Potency [12] | Potency [13]

CC(C)(c1ccc(Oc2ccc3c(c2)C(=O)OC3=O)cc1)c1ccc(Oc2ccc3c(c2)C(=O)OC3=O)cc1
active: Potency [18] 37.3 µM
inactive: Potency [1] | outcome [3] | outcome [4] | Potency [5] | Potency [14] | Potency [7] | Potency [15] | Potency [8] | Potency [16] | Potency [17] | Potency [9] | Potency [10] | Potency [11] | Potency [19] | Potency [13]

CC(=O)C=O
inactive: Potency [2] | outcome [3] | outcome [4] | Potency [5] | Potency [6] | Potency [14] | Potency [7] | Potency [15] | Potency [8] | Potency [16] | Potency [17] | Potency [18] | Potency [20] | Potency [9] | Potency [10] | Potency [11] | Potency [12] | Potency [13]

Oc1ccc(C2CNCCc3c2cc(O)c(O)c3Cl)cc1 (stereo unspecified)
inactive: Potency [2] | outcome [3] | outcome [4] | Potency [5] | Potency [6] | Potency [14] | Potency [7] | Potency [8] | Potency [20] | Potency [9] | Potency [10]
active: Potency [16] 0.259 µM | Potency [17] 0.151 µM
